# Laboratory results taken from PubChem BioAssay (NCATS).
# Inconclusive results are not listed. Entries that show only a call come without a potency. Values without a mark were called inactive. The source made the active and inactive calls. Calls come from the whole dose curve; as a rule, active = well fitted inhibition curve with a large enough effect; inconclusive = small, poorly fitted or top-dose-only effect; inactive = flat fitted curve, though single readings scatter.
# Assay: P-glycoprotein substrates identified in KB-8-5-11 adenocarcinoma cell line, qHTS therapeutic library screen (AID 1346987); note: nearly all actives have a fitted effect of over 65% in size
# Conditions: KB-8-5-11 (P-gp overexpressing) viability, CellTiter-Glo, 72 h; series mostly up to 44.5 µM
# Method in brief: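 P-gp-mediated resistance screen: KB-8-5-11 cells treated 72 h with compounds in dose-response. CellTiter-Glo viability.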
# Potency is the fitted concentration of half-maximal effect.
SMILES,Potency,"activity change, negative = cytotoxicity"
N#CCc1ccc(O)cc1O[C@@H]1O[C@H](CO)[C@@H](O)[C@H](O)[C@H]1O,inactive,
CNC(=O)O[C@H]1COc2ccc(N3CCN(C4COC4)CC3)cc2[C@@H]1NC(=O)c1ccc(F)cc1,inactive,
CC(=O)OC1C(O)CC(O[C@@H]2O[C@H](CO)[C@@H](O)[C@H](O)[C@H]2O)C2CCC3C(=O)OC(c4ccoc4)CC3(C)C21 (stereo not given in full),inactive,
CC(C)[C@@H](C)/C=C/[C@@H](C)[C@H]1CC[C@H]2C3=CC=C4C[C@@H](O)CC[C@]4(C)[C@H]3CC[C@]12C,inactive,
O=C(/C=C/c1c(C(=O)O)[nH]c2cc(Cl)cc(Cl)c12)Nc1ccccc1,inactive,
O=C(/C=C/c1ccc(O)cc1)O[C@H]1[C@@H]2C=CO[C@@H](O[C@@H]3O[C@H](CO)[C@@H](O)[C@H](O)[C@H]3O)[C@@H]2[C@@]2(CO)O[C@@H]12,inactive,
C=C(C)C(=O)O[C@H]1C[C@@](C)(OC(C)=O)[C@@]2(O)CC[C@@](C)(O)[C@H](OC(C)=O)[C@@]23OC(=O)C(COC)=C13,inactive,
CC1CCC2(C)C(CC(O)C(O)C23CO3)C1(C)CCC1=CC(=O)OC1O (stereo not given),inactive,
CC(C)C1=CC2=CCC3[C@](C)(CCC[C@@]3(C)C(=O)O)C2CC1O (stereo not given in full),inactive,
C[C@@H]1O[C@@H](O[C@H]2[C@H](O[C@H]3[C@H](O[C@H]4CC[C@@]5(C=O)C(CC[C@]6(C)C5CC=C5C7CC(C)(C)C[C@@H](O)[C@]7(C)CC[C@]56C)C4(C)C)O[C@H](C(=O)O)[C@@H](O)[C@@H]3O)OC[C@@H](O)[C@@H]2O)[C@H](O)[C@H](O)[C@H]1O (stereo not given in full),,5.8% [at 9.29 µM]
COc1cc([C@@H]2c3cc4c(cc3[C@@H](O[C@@H]3O[C@@H]5CO[C@@H](C)O[C@H]5[C@H](O)[C@H]3O)[C@H]3COC(=O)[C@H]23)OCO4)cc(OC)c1O,inactive,
COC(=O)c1cc(CN2CCN(C(=N)N)CC2)cc(C(=O)N2CCN(C(=O)c3ccc(C(=N)N)cc3)CC2)c1,inactive,
C/C(=C\CCC(C(=O)O)C1CCC2(C)C3=C(CCC12C)C1(C)CCC(=O)C(C)(C)C1CC3)C(=O)O (stereo not given),inactive,
O=C(Nc1cccc(C(F)(F)F)c1)c1cc(Br)cc(Br)c1O,1300 nM (active),
OCc1ccccc1O[C@@H]1O[C@H](CO)[C@@H](O)[C@H](O)[C@H]1O,inactive,
C[C@]12CCC(=O)C=C1CC[C@@H]1[C@@H]2[C@@H](O)C[C@@]2(C)[C@H]1CC[C@]2(O)C(=O)COP(=O)(O)O,inactive,
COc1ccc(/C=C/C(=O)O[C@H]2[C@@H]3C=CO[C@@H](O[C@@H]4O[C@H](CO)[C@@H](O)[C@H](O)[C@H]4O)[C@@H]3[C@@]3(CO)O[C@@H]23)cc1O,inactive,
COc1c2c(c(C)c3c1C(=O)OC3)O[C@@]1(C)C[C@@H](O)[C@]34O[C@](OC)(CC[C@]3(C)[C@H]1C2)OC4(C)C,inactive,
C[C@@H]1C(=O)O[C@H]2CC34[C@H]5C[C@@H](C(C)(C)C)C36[C@@H](OC(=O)[C@@H]6O)OC4(C(=O)O5)[C@]21O (stereo not given in full),inactive,
O=C(CCCCc1ccc2ccccc2c1)C(F)(F)F,inactive,
Cn1ccnc1CCOC(c1cc2nccc(C(=O)O)c2[nH]1)c1ccccc1Cl (stereo not given),inactive,
OC[C@H]1O[C@@H](Oc2ccc3c(c2)OC[C@H]2c4cc5c(cc4O[C@@H]32)OCO5)[C@H](O)[C@@H](O)[C@@H]1O,inactive,
C/C(=C/CCC(CO)C1CCC2(C)C3CCC4C(C)(C)C(OC5OC(CO)C(O)C(O)C5O)CC(O)C45CC35CCC12C)COC1OC(CO)C(O)C(O)C1O (stereo not given),inactive,
O=C1NC(Cc2ccc(O)cc2)C(=O)N2CCCC12 (stereo not given),inactive,
O=C(/C=C/c1ccc(O)cc1)OC[C@H]1O[C@@H](OC(=O)/C=C/c2ccccc2)[C@H](O)[C@@H](O)[C@@H]1O,inactive,
C=C1CCC[C@]2(C)C[C@]3(O)OC(=O)C(C)=C3C[C@@H]12,inactive,
CC(C)(O)C1=CCC23COC(C2)C(O)(C(=O)O)CCC13 (stereo not given),inactive,
C=C1C(=O)OC2/C=C(\C)CC/C=C(\C(=O)O)CC/C=C(\C)CCC12 (stereo not given),inactive,
CC(C)(C)NCc1cc(Nc2ccnc3cc(Cl)ccc23)c2c(c1O)CCCC2,,0.372% [at 0.354 µM]
C=C1CC2[C@]3(C)C(=C(O)C(=O)[C@@]2(C)[C@]2(C(=O)OC)C(=O)C(C)OC(=O)[C@@]12C)C(C)(C)C(=O)CC3O (stereo not given in full),inactive,
